What all share (assay): protein-binding microarray (PBM); PBM: ~300 nM protein, 6 mM HEPES pH 7.8, 80 mM KCl, 0.5 mM EDTA, 0.5 mM EGTA, 6% glycerol, 35 ng/ul poly-dIdC, 1% milk, 1 h, room temperature; Ap Aiptasia and Nv Nematostella (sea anemones) / Co Capsaspora / Aq Amphimedon (sponge) / Dm Drosophila / Hu human; RHD is the Rel homology domain; high values mean tight binding
Holding throughout (conditions): dsDNA, one strand shown

One experiment has as its target T1, GST-Ap-NF-kB RHD (Exaiptasia pallida (Aiptasia), UniProt A0A913YAJ5 2-422).
T1 sequence: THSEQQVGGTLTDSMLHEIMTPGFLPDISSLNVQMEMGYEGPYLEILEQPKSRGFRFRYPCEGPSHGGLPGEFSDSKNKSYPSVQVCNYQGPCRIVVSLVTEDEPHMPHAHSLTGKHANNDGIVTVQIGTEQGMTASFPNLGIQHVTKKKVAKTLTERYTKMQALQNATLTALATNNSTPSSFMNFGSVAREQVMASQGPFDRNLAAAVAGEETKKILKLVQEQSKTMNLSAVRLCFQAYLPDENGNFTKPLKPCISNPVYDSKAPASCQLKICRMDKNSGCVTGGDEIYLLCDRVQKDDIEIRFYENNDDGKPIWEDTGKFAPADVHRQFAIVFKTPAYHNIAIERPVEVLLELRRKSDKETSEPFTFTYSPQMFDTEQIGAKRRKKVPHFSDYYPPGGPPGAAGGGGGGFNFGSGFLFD

Experiment [1] deals with T2, GST-Nv-NF-kB (Cys allele) (Nematostella vectensis, UniProt E5G601 2-411).
T2 sequence: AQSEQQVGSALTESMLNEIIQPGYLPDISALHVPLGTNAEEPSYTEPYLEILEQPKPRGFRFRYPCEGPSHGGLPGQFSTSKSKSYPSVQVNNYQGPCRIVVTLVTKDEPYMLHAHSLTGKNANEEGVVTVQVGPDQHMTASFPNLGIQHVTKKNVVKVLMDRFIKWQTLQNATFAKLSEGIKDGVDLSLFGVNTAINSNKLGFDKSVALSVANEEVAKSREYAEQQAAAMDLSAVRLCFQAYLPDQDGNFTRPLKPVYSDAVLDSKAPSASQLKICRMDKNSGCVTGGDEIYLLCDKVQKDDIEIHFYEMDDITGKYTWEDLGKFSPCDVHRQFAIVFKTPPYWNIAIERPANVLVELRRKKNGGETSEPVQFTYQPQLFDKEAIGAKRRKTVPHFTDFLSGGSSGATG

In another experiment the target is T3, GST-Co-NF-kB (Capsaspora owczarzaki, UniProt F1ARL5 200-546).
T3 sequence: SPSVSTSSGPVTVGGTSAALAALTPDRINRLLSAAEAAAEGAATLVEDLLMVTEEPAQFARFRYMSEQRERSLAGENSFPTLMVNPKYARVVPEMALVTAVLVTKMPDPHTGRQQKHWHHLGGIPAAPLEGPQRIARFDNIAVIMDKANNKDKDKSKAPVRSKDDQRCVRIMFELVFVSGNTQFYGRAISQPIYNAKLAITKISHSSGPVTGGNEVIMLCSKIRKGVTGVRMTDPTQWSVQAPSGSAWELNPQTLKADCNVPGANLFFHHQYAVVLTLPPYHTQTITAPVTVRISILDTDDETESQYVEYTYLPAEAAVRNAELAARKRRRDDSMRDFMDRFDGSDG

In another experiment the target is T4, GST-Dm-Relish (Drosophila melanogaster, UniProt Q94527 99-473).
T4 sequence: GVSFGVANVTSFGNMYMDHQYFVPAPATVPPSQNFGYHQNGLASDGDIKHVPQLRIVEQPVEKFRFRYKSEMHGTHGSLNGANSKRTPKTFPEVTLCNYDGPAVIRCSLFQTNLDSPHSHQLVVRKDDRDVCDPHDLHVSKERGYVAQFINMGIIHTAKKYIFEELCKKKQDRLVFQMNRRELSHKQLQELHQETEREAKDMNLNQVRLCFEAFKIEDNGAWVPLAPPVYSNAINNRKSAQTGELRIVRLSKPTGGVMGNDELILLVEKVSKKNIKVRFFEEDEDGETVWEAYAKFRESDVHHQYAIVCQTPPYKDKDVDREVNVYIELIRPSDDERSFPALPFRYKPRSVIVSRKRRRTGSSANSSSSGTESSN

The next experiment addresses T5, GST-Aq-NF-kB (Amphimedon queenslandica, UniProt A9Y5G7 2-389).
T5 sequence: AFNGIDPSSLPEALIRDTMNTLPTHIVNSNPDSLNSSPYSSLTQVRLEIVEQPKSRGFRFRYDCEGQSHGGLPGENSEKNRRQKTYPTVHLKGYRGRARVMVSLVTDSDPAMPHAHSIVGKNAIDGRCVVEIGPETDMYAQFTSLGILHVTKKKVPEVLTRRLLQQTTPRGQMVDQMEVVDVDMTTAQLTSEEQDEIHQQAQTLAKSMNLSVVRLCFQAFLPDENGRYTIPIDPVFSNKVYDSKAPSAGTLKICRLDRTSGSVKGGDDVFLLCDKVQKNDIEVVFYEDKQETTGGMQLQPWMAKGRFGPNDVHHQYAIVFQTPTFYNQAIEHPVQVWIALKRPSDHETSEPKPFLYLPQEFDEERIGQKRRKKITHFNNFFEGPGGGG

Consider “CCGATTAACATCATAATTCCCAATGATGTTAATCGGGTCTTGATTCGCTTGACGCTGCTG”, for which the binding signal with GST-Ap-NF-kB RHD was found to be 1.92 z-score; in experiment [1], 3.54 z-score; with GST-Co-NF-kB, 2.94 z-score; with GST-Dm-Relish it was 2.22 z-score; with GST-Aq-NF-kB, 2.84 z-score.

As for “CCGATTAACATCACTGGGAAAACTGATGTTAATCGGGTCTTGATTCGCTTGACGCTGCTG”, the binding signal in the experiment with GST-Ap-NF-kB RHD turned out to be 1.79 z-score; in experiment [1] it was 2.36 z-score; with GST-Co-NF-kB it was 5.25 z-score; with GST-Dm-Relish, 1.48 z-score; with GST-Aq-NF-kB, 1.81 z-score.

Turning to “CCGATTAACATCAGGGGATCCACTGATGTTAATCGGGTCTTGATTCGCTTGACGCTGCTG”, the binding signal is 7.41 z-score in the experiment with GST-Ap-NF-kB RHD; 5.27 z-score in experiment [1]; 2.76 z-score with GST-Co-NF-kB; 9.75 z-score with GST-Dm-Relish; 6.81 z-score in the experiment with GST-Aq-NF-kB.

For “CCGATTAACATCAACCCTCCCCCTGATGTTAATCGGGTCTTGATTCGCTTGACGCTGCTG”, the binding signal was found to be 3.89 z-score in the experiment with GST-Ap-NF-kB RHD; 3.26 z-score in experiment [1]; 4.5 z-score with GST-Co-NF-kB; 2.76 z-score with GST-Dm-Relish; 3.64 z-score in the experiment with GST-Aq-NF-kB.

In the case of “CCGATTAACATCAGGGCGTCCCCTGATGTTAATCGGGTCTTGATTCGCTTGACGCTGCTG”, the binding signal turned out to be 6.5 z-score with GST-Ap-NF-kB RHD; 5.76 z-score in experiment [1]; 2.03 z-score with GST-Co-NF-kB; 8.13 z-score in the experiment with GST-Dm-Relish; 7.89 z-score in the experiment with GST-Aq-NF-kB.

Take “CCGATTAACATCAGGGGGGGCACTGATGTTAATCGGGTCTTGATTCGCTTGACGCTGCTG”: the binding signal came to 4.77 z-score in the experiment with GST-Ap-NF-kB RHD; 3.1 z-score in experiment [1]; 4.2 z-score with GST-Co-NF-kB; 4.97 z-score in the experiment with GST-Dm-Relish; 4.76 z-score with GST-Aq-NF-kB.

As to “CCGATTAACATCACAGCCCCCCCTGATGTTAATCGGGTCTTGATTCGCTTGACGCTGCTG”, the binding signal was determined as 4.64 z-score with GST-Ap-NF-kB RHD; 3.58 z-score in experiment [1]; 3.34 z-score in the experiment with GST-Co-NF-kB; 4.81 z-score with GST-Dm-Relish; 3.82 z-score in the experiment with GST-Aq-NF-kB.

As to “CCGATTAACATCACGGGACCCCCTGATGTTAATCGGGTCTTGATTCGCTTGACGCTGCTG”, the binding signal with GST-Ap-NF-kB RHD amounted to 6.47 z-score; in experiment [1], 3.01 z-score; in the experiment with GST-Co-NF-kB, 1.75 z-score; with GST-Dm-Relish, 6.84 z-score; in the experiment with GST-Aq-NF-kB it was 3.7 z-score.

Consider “CCGATTAACATCAACGCCCCCCCTGATGTTAATCGGGTCTTGATTCGCTTGACGCTGCTG”, for which the binding signal with GST-Ap-NF-kB RHD amounted to 5.09 z-score; in experiment [1] it was 4.29 z-score; with GST-Co-NF-kB it was 4.15 z-score; with GST-Dm-Relish, 4.35 z-score; with GST-Aq-NF-kB it was 4.73 z-score.

For “CCGATTAACATCAGGGGTTTCACTGATGTTAATCGGGTCTTGATTCGCTTGACGCTGCTG”, the binding signal with GST-Ap-NF-kB RHD came out at 3.56 z-score; in experiment [1], 3.24 z-score; with GST-Co-NF-kB, 2.93 z-score; in the experiment with GST-Dm-Relish, 7.34 z-score; with GST-Aq-NF-kB, 4.84 z-score.

With “CCGATTAACATCAGAAATTCCCATGATGTTAATCGGGTCTTGATTCGCTTGACGCTGCTG”, the binding signal in the experiment with GST-Ap-NF-kB RHD is 4.5 z-score; in experiment [1], 6.44 z-score; with GST-Co-NF-kB, 4.07 z-score; in the experiment with GST-Dm-Relish it was 5.05 z-score; in the experiment with GST-Aq-NF-kB it was 4.99 z-score.

As to “CCGATTAACATCAAATCTTTCCCTGATGTTAATCGGGTCTTGATTCGCTTGACGCTGCTG”, the binding signal amounted to 3.05 z-score in the experiment with GST-Ap-NF-kB RHD; 5.25 z-score in experiment [1]; 5.78 z-score with GST-Co-NF-kB; 1.24 z-score in the experiment with GST-Dm-Relish; 4.92 z-score in the experiment with GST-Aq-NF-kB.

As for “CCGATTAACATCAAGTCCCCCAATGATGTTAATCGGGTCTTGATTCGCTTGACGCTGCTG”, the binding signal stood at 4.26 z-score with GST-Ap-NF-kB RHD; 3.66 z-score in experiment [1]; 3.84 z-score with GST-Co-NF-kB; 2.8 z-score in the experiment with GST-Dm-Relish; 3.76 z-score with GST-Aq-NF-kB.

As to “CCGATTAACATCACGGAACTCCCTGATGTTAATCGGGTCTTGATTCGCTTGACGCTGCTG”, the binding signal was 3 z-score with GST-Ap-NF-kB RHD; 3.34 z-score in experiment [1]; 1.42 z-score in the experiment with GST-Co-NF-kB; 4.06 z-score with GST-Dm-Relish; 4.43 z-score with GST-Aq-NF-kB.

Values taken from PMC5700166.
